Measured values taken from paper PMC12136788.
Numbering of substitutions follows the chain as printed. The full ranking holds about 24,000 sequences; the median of “enrichment r” is about 0.99, and the highest 2% start at about 3.7. A selection follows.

B1: chr1:220276048:220276049:+_ENSG00000067704_ENST00000302637|hu_hu|hu_hu_hu_mus_True|8_78 (ssRNA)
RNA: GGGAGUUCUACAGUCCGACGAUCGCAAAUUGCCUGGUUGGCGGGAAUUGUCCAAGGUUGUGUGGUCCAAACUAAAACGCUAACAGGGGAUGAGGCAUCUGUAAGAGACUCCAACUUCGGAGGAGGUUUUAAGAGAGGGAAUCUCAACAGAGGAUUGAGCAUCA
B2: chr9:62645482:62645483:-_ENSMUSG00000032244_ENSMUST00000034775|mus_hu|FALSE|FALSE (ssRNA)
RNA: GGGAGUUCUACAGUCCGACGAUCUACUGUGGUAUGGUUCACGUUGGCUCCAUGGCUGACUAGAAGUUUAACAACUUCAAAAUGUCCUGCUCCAGCUGCACACCAAAGAGCAGUGGCACCAUCAAUGACAUACCCGUCGAAGCGCAACAGAGGAUUGAGCAUCA
B3: chr2:232319755:232319756:-_ENSG00000115053_ENST00000322723|hu_hu|motif|central (ssRNA)
RNA: GGGAGUUCUACAGUCCGACGAUCAAAAGUUUAUAUGAAUAUCCAGUCAAAACCAACACGGUAUUGCCCUUGAAAUGUUAACGGGACGGAUUUCCAAGGAGACCACAGGACUGUAUACUGUCUUGGAAUGUCCUCAGAAGGCUCCAACAGAGGAUUGAGCAUCA
B4: 69235085_69235205_3312_3pUTR_ENSG00000135679_ENST00000462284|human|control|control (ssRNA)
RNA: GGGAGUUCUACAGUCCGACGAUCGGCUGGAGAAUAAGUACAUUUUUACAGCCGGGUGUGGUGGCUAACGCCUGUAAUCCUACUUAGCACUUUGCGAGGCCAAGACAGGAGGAUCUCUUGAGCCCAGGAGUUCGAGACCAGCCUCAACAGAGGAUUGAGCAUCA
B5: chr11:79222206:79222207:+_ENSMUSG00000020716_ENSMUST00000071325|mus_hu|FALSE|FALSE (ssRNA)
RNA: GGGAGUUCUACAGUCCGACGAUCUUUUGUAAAUUCAUCUGGAUAAUUUUCUACCCAGUUCCAAAAUGCCUUUUCCAGGCUAUUUAUAACUGCUAACUGCGCAACCUUCUUUAGGGCUUUAAAUUUAAAUGCUGUUUCCUUCAGCAACAGAGGAUUGAGCAUCA
B6: 62954625_62958383_5419_CDS_ENSG00000116641_ENST00000251157|human|control|control (ssRNA)
RNA: GGGAGUUCUACAGUCCGACGAUCUGCUUCUUGAAGUUUACCAUGAAUUGUGGAUAGUUUCUUUGCAUCCCGAUUAGCUUCAUGAAUAGGAAUAAGUACUUUGUAAACUUCAUUAACUGCUUCAUACAUGCCAGCCAUAGAGAACAACAGAGGAUUGAGCAUCA
B7: chr9:53391639:53391640:-_ENSMUSG00000032047_ENSMUST00000034547|mus_hu|motif|central (ssRNA)
RNA: GGGAGUUCUACAGUCCGACGAUCCACUUUUUGGGGAUCAAUCUCCAACAUUUUAAUGUUUGCUAGUACAACCAGACGGAAGGCUUCAUUUACUUCCCACAUUGCAAUAUCUUCUUUUUUCAAUCCCACAUCUUUAAGAACCAUCAACAGAGGAUUGAGCAUCA
B8: chr4:76721835:76721836:+_ENSG00000138768_ENST00000264904|hu_mus|hu_hu_hu_mus_True|48_48 (ssRNA)
RNA: GGGAGUUCUACAGUCCGACGAUCGUUUGGCUGGGGUUUCUGAGACGCUCUGGAAUAUAACUCAUGUUUGCUAAUAAAUCCUAGUUUUCUAUGAAAUUUCUCUUUGCCAAUCCUCUUCUCUAUUAGUUGCUUUAGUUUCUCUUUCAACAGAGGAUUGAGCAUCA
B9: chr9:66219764:66219765:+_ENSMUSG00000038664_ENSMUST00000042824|mus_mus|motif|central (ssRNA)
RNA: GGGAGUUCUACAGUCCGACGAUCUUCAAAAUCAGGCAACUGUGGUCCUUUGAGGCAUAAAACCUGUUGAGGCAAAGGUACGGCUUCCUUAUUGCUGAUCAGUUUAGAAUACAAAACGGUAACUCCCUCUCUUGUAGCAAUAGACAACAGAGGAUUGAGCAUCA
B10: chr7:44244176:44244177:+_ENSG00000106636_ENST00000223369|hu_mus|hu_hu_hu_mus_False|38_108 (ssRNA)
RNA: GGGAGUUCUACAGUCCGACGAUCACUAUCAUUCCGGACGUAGACAUGGCAAAGAUACUCUUGUUCUUUGACAGAAGCUCUGCUGCCUUUCCCCGAGCGCUCCACAAUCAGUUGACUUGUAAAGGUCAUGAAUUCCUGCACACUCAACAGAGGAUUGAGCAUCA
B11: 109692034_109692919_6190_CDS_ENSG00000148143_ENST00000277225|human|control|control (ssRNA)
RNA: GGGAGUUCUACAGUCCGACGAUCGAGGUGAUUGCAGAUGGCUCGGAGCGUUGGGUGCACUUCCACACAGAAUUUACAUUUGUAGCCCACCACUUUCCUCUCCUUGAUCUUUGGCACCUCUUCUAAGUGACCAAAAGGCCUCUCCAACAGAGGAUUGAGCAUCA
B12: chr1:220276048:220276049:+_ENSG00000067704_ENST00000302637|hu_hu|hu_hu_hu_mus_True|38_88 (ssRNA)
RNA: B1 RNA with U48C, U57C, U60G, G100A, U127C, U129C, A131G, A135G
B13: chr1:115282363:115282364:-_ENSG00000009307_ENST00000339438|perfect_dup|motif|central (ssRNA)
RNA: GGGAGUUCUACAGUCCGACGAUCAUCAUCUCCUACUUUUAAGUCUUGCAGGUUGCCAUUAUACUGUGAACAGUGGAAGAAAAGUCGGGCUUGACGUUCUGAACACUGAAUAAAUCCGUAAGAGGUUAACAGUUUUUCAAUAACCAACAGAGGAUUGAGCAUCA
B14: chr18:35748043:35748044:+_ENSMUSG00000037236_ENSMUST00000166793|perfect_dup|FALSE|FALSE (ssRNA)
RNA: GGGAGUUCUACAGUCCGACGAUCUGUAUAAAAGAGUGAACACAGCUUACAGUAAAACCCUGUUUUAGGUAUCACAUAGUCUAUACCAACAGGAACAUUAGGCUGAUAUGGUCCGAUUCUAUACUCAUCGGGAAUUGUAUAAUCCAACAGAGGAUUGAGCAUCA

biological target: T1, UNK ZnF1-3 (human, UniProt Q9C0B0 31-174); assay: nsRBNS (natural sequence RNA bind-n-seq); RBNS binding buffer (assumed for nsRBNS): 25 mM Tris pH 7.5, 150 mM KCl, 3 mM MgCl2, 0.01% Triton X-100, 500 ug/ml BSA, 20 U/ml SUPERase-In, 4 C; UNK is unkempt and MSI1 is Musashi-1; names of the RNAs are library labels; protein concentration not given here; high values mean tight binding
T1 sequence: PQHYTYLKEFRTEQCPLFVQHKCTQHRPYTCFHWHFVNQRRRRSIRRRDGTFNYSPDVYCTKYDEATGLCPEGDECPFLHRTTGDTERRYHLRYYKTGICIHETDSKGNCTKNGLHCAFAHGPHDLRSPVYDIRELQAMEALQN

Binder | binding signal [enrichment R]
B1 | 1.91
B2 | 0.893
B3 | 0.847
B4 | 1.12
B5 | 0.853
B6 | 1.01
B7 | 1.03
B8 | 0.57
B9 | 0.879
B10 | 0.779
B11 | 0.805
B12 | 1.67
B13 | 1.55
B14 | 0.418
